Where “and” joins values, the source holds several entries; their conditions need not be identical. Equal entries are not always repeated. Inconclusive results are not listed. The source holds several records for some structures; these can differ, active in one and inactive in another. Calls of active or inactive are those of the source. Unless noted, calls follow the shape of the dose curve; as a rule, active = well fitted curve in the direction sought with a large enough effect; inconclusive = small, poorly fitted or top-dose-only effect, or another doubt; inactive = no such curve, though single readings can be large; an effect the other way counts as inactive or inconclusive.
Columns and labels:
[1] = NS1 protein of Zika virus - qHTS assay to identify small molecule inhibitors in human HEK 293 cells (AID 1347053); also: nearly all actives have a fitted effect of over 55% in size; also: potency is read from the fitted curve at half-maximal effect
In short: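 Read-out is a two-antibody TR-FRET for ZIKV NS1, normalized between uninfected cells and infected cells. Compound added 1 h before MR766 infection at MOI 0.5; human HEK 293 cells incubated 24 h, 37 C.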

[2] = qHTS of pediatric cancer cell lines to identify multiple opportunities for drug repurposing: Primary screen for TC32 cells (AID 1347089); also: nearly all actives have a fitted effect of over 60% in size; also: potency is read from the fitted curve at half-maximal effect
In short: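 Luminescent ATP read-out (CellTiter-Glo) of metabolically active TC32 cells after 48 h exposure. Concentration-response curves came from 11-point (MIPE, 0.78 nM–46 µM) or 8-point (NPC, 0.59 nM–46 µM) primary titrations; follow-up used 11 points.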

[3] = qHTS of pediatric cancer cell lines to identify multiple opportunities for drug repurposing: Primary screen for DAOY cells (AID 1347090); also: nearly all actives have a fitted effect of over 55% in size; also: potency is read from the fitted curve at half-maximal effect
In short: (§1)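 Cell viability, CellTiter-Glo luminescence; 500-1,000 cells/well, 8- or 11-point titration, 48 h compound exposure at 37 degrees C, 5% CO2. Controls: DMSO neutral, bortezomib 2.3 µM final as positive.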

[4] = qHTS of pediatric cancer cell lines to identify multiple opportunities for drug repurposing: Primary screen for SJ-GBM2 cells (AID 1347091); also: potency is read from the fitted curve at half-maximal effect
In short: as §1

[5] = qHTS of pediatric cancer cell lines to identify multiple opportunities for drug repurposing: Primary screen for SK-N-MC cells (AID 1347093); also: potency is read from the fitted curve at half-maximal effect
In short: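 Metabolically active cells were quantified by ATP-dependent luminescence (CellTiter-Glo, 15 min at room temperature) following 48 h treatment. Cells had been plated at 500-1,000 per well and settled for 5 h beforehand.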

[6] = qHTS of pediatric cancer cell lines to identify multiple opportunities for drug repurposing: Primary screen for BT-37 cells (AID 1347094); also: potency is read from the fitted curve at half-maximal effect
In short: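 Viability was measured as metabolically active cells after 48 hours of treatment, read by CellTiter-Glo luminescence. Compounds were tested at multiple final concentrations, giving concentration-response curves.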

[7] = qHTS of pediatric cancer cell lines to identify multiple opportunities for drug repurposing: Primary screen for A673 cells (AID 1347092); also: nearly all actives have a fitted effect of over 45% in size; also: potency is read from the fitted curve at half-maximal effect
In short: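 Cell viability of A673 measured by CellTiter-Glo ATP luminescence after 48 hours compound exposure. Dilution series spanned 0.78 nM to 46 µM (MIPE, 11-point) or 0.59 nM to 46 µM (NPC, 8-point); bortezomib 2.3 uM positive control.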

[8] = biological target: T1, Tyrosine-protein phosphatase non-receptor type substrate 1 (Homo sapiens) + Leukocyte surface antigen CD47 (Homo sapiens) (UniProt P78324+Q08722); test: CD47-SIRPalpha protein protein interaction - LANCE assay qHTS validation (AID 1347057; active = well fitted curve in the direction sought with a large enough effect in the signal ratio, with a control signal flat, not every such curve was filed as active; the % refers to the signal ratio; also: series mostly up to about 38 µM)
T1 sequence (P78324 whole entry, looked up, the tested form may be a part): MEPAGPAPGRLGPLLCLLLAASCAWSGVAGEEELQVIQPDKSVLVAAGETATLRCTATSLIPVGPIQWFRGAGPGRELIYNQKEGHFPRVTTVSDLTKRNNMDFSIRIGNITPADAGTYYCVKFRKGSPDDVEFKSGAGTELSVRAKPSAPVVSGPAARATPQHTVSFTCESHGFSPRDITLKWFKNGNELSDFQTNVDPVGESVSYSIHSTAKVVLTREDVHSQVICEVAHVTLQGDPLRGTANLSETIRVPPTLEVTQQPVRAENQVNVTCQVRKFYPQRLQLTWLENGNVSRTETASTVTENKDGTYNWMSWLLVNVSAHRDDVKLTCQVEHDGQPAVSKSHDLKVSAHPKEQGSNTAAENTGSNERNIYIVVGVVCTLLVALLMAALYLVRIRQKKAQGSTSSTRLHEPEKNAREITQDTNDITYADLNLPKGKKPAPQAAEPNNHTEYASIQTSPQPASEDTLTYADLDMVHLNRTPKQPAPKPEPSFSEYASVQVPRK
T1 sequence (Q08722 whole entry, looked up, the tested form may be a part): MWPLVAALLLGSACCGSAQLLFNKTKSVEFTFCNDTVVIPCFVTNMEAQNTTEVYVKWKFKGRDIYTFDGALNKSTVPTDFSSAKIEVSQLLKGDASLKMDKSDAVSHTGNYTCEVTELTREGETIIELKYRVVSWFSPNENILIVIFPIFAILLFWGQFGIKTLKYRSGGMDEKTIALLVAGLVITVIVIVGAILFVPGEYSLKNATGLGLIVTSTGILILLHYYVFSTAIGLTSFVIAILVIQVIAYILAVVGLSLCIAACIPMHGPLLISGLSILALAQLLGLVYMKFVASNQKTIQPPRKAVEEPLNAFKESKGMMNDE
In short: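 Inhibition of soluble CD47/SIRPalpha ectodomain association by titrated compounds, measured as 665/615 nm time-resolved FRET ratio after sequential 30 min room-temperature incubations.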

[9] = biological target: T1, Tyrosine-protein phosphatase non-receptor type substrate 1 (Homo sapiens) + Leukocyte surface antigen CD47 (Homo sapiens); test: CD47-SIRPalpha protein protein interaction - Alpha assay qHTS validation (AID 1347059);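 also: bead proximity luminescence from CD47 binding SIRPalpha after compound preincubation with SIRPalpha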; also: potency is read from the fitted curve at half-maximal effect
In short: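 AlphaScreen signal between CD47-His (12.5 nM) and biotin-SIRPalpha (25 nM) soluble extracellular domains, bead-captured via Ni-NTA and streptavidin. Compounds, in 7-point titrations, met SIRPalpha 30 min before CD47; PBS pH 7.4 with 0.05% IGEPAL.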

[10] = biological target: Parathyroid hormone/parathyroid hormone-related peptide receptor (Homo sapiens) (UniProt Q03431); test: qHTS for PTHR1 Agonists: Optimization Screen against the NCGC LOPAC library (AID 1347079);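 also: GloSensor cAMP luminescence in HEK-293 GP2 cells expressing human PTHR1 with IBMX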
Parathyroid hormone/parathyroid hormone-related peptide receptor (Homo sapiens), sequence (Q03431 whole entry, looked up): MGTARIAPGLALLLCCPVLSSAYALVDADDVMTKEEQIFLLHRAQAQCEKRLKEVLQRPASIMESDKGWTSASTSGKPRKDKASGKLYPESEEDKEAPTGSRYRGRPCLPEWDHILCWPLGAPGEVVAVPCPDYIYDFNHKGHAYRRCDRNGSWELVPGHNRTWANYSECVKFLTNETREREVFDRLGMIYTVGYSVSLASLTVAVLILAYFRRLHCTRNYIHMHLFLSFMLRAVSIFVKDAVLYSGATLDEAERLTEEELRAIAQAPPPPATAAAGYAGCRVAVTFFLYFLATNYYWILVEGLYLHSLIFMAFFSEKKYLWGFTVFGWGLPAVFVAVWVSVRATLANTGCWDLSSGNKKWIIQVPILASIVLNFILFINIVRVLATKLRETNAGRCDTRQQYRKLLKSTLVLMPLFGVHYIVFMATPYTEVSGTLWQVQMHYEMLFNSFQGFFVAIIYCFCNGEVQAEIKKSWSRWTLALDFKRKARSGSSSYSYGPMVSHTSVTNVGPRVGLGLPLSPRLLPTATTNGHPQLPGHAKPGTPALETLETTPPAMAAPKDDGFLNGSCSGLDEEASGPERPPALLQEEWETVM
In short: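 HEK-293 GP2 cells, PTHR1 + GloSensor cAMP; 3000 cells/well, o/n. Luciferin + IBMX 0.5mM each (stock), 1 hr 37C. Cpd titration, 1 hr 37C. Lum after 15 min RT. Ctrl M-PTH(1-15) top 10uM.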

Measured: Potency

Cc1ccc(S(=O)(=O)NC(=O)NN2CC3CCCC3C2)cc1 (stereo unspecified)
inactive: [1] | [2] | [3] | [4] | [5] | [6]

C=C(c1ccc(C(=O)O)cc1)c1cc2c(cc1C)C(C)(C)CCC2(C)C
active: [4] 26.6 µM | [5] 2.11 µM
inactive: [1] | [2] | [7] | [6]

Cn1c(NCCN(CCO)CCCc2ccc([N+](=O)[O-])cc2)cc(=O)n(C)c1=O
inactive: [1] | [2] | [3] | [4] | [7] | [6]

CCCCN(CCCC)CCC(O)c1cc2c(Cl)cc(Cl)cc2c2cc(C(F)(F)F)ccc12 (stereo unspecified)
inactive: [1] | [2] | [3] | [7]
active: [5] 11.9 µM and 33.2 µM

O=C(O)CCNC(=O)c1ccc(N=Nc2ccc(O)c(C(=O)O)c2)cc1
inactive: [1] | [2] | [3] | [4] | [7] | [6]

Cc1ccc(C)c(OCCCC(C)(C)C(=O)O)c1
inactive: [1] | [2] | [3] | [4] | [6]

COc1cc2c(cc1OC)C1CC(=O)C(CC(C)C)CN1CC2 (stereo unspecified)
inactive: [8] | [9] | [10] | [2] | [3] | [4] | [7] | [5] | [6]

CS(=O)(=O)OCCCCOS(C)(=O)=O
inactive: [1] | [2] | [3] | [4] | [7] | [6]

CC(C)c1nc(CN(C)C(=O)N[C@H](C(=O)N[C@@H](Cc2ccccc2)C[C@H](O)[C@H](Cc2ccccc2)NC(=O)OCc2cncs2)C(C)C)cs1
active: [5] 10.5 µM
inactive: [1] | [2] | [3] | [6]

O=C(CCc1ccc(O)cc1)c1c(O)cc(O)cc1O
inactive: [8] | [9] | [10] | [2]
active: [3] 0.118 µM | [5] 0.118 µM

CCN(CC)C(=S)SSC(=S)N(CC)CC
active: [2] 989 nM and 4.19 µM | [3] 11.8 nM and 49.5 nM and 133 nM | [4] 4.69 µM | [7] 11.8 nM and 19.7 nM | [5] 18.7 nM and 49.5 nM and 119 nM | [6] 24.3 nM and 815 nM
inactive: [8] | [9] | [10]

Clc1ccc(C(Cn2ccnc2)OCc2ccsc2Cl)c(Cl)c1 (stereo unspecified)
active: [7] 23.5 µM | [5] 2.66 µM | [6] 1 nM
inactive: [1] | [2] | [3]

COC(=O)C1=C(C)NC(C)=C(C(=O)OC(C)C)C1c1cccc2nonc12 (stereo unspecified)
inactive: [1] | [2] | [4] | [6]
active: [5] 2.64 µM

CN1CCC(=C2c3ccccc3CCc3sccc32)CC1
active: [5] 29.6 µM
inactive: [1] | [2] | [3] | [4]

Cc1nc(-c2ccc(OCC(C)C)c(C#N)c2)sc1C(=O)O
inactive: [1] | [2] | [3] | [4] | [7] | [6]

Clc1ccc(C(Cn2ccnc2)OCc2ccc(Sc3ccccc3)cc2)c(Cl)c1 (stereo unspecified)
inactive: [1] | [2] | [3] | [4] | [6]

CC(S)C(=O)NCC(=O)O (stereo unspecified)
inactive: [1] | [2] | [3] | [4] | [5] | [6]

Cc1cccc(C)c1OCC(=O)N[C@@H](Cc1ccccc1)[C@@H](O)C[C@H](Cc1ccccc1)NC(=O)[C@H](C(C)C)N1CCCNC1=O
inactive: [1] | [2] | [3]
active: [7] 23.5 µM | [5] 29.6 µM

Cc1c(OCC(F)(F)F)ccnc1CS(=O)c1nc2ccccc2[nH]1 (stereo unspecified)
inactive: [8] | [9] | [10] | [2] | [3] | [4] | [7] | [6]

O=c1ccc2ccc(O)c(O)c2o1
active: [3] 7.43 µM | [7] 5.9 µM
inactive: [8] | [9] | [10] | [2] | [4] | [6]

COC(=O)C1=C(C)NC(C)=C(C(=O)OCCCN2CCC(c3ccccc3)(c3ccccc3)CC2)C1c1cccc([N+](=O)[O-])c1 (stereo unspecified)
active: [5] 23.7 µM
inactive: [1] | [2] | [3] | [4] | [6]

CC(C)[N+]1(C)[C@@H]2CC[C@H]1CC(OC(=O)C(CO)c1ccccc1)C2 (stereo partly specified)
active: [7] 9.35 µM | [5] 9.35 µM
inactive: [1] | [2] | [4] | [6]

Cc1ccc(Nc2nccc(N(C)c3ccc4c(C)n(C)nc4c3)n2)cc1S(N)(=O)=O
active: [4] 14.8 µM | [5] 8.41 µM and 16.6 µM
inactive: [1] | [2] | [7]

O=Nc1c(-c2c(O)[nH]c3cc(Br)ccc23)[nH]c2ccccc12
inactive: [8] | [10] | [2]
active: [9] 1.31 µM | [3] 11.8 µM | [4] 5.9 µM | [7] 2.35 µM | [5] 2.09 µM | [6] 19300 nM

O=C(CS(=O)Cc1ccco1)NCC=CCOc1cc(CN2CCCCC2)ccn1 (stereo unspecified)
inactive: [1] | [2] | [3] | [4] | [7] | [6]

CC1(C)CCC(C)(C)c2cc(NC(=O)c3ccc(C(=O)O)cc3)ccc21
inactive: [1] | [2] | [4] | [6]
active: [5] 1.87 µM

C[C@H](Cn1cnc2c(N)ncnc21)OCP(=O)(O)O
inactive: [1] | [2] | [3] | [4] | [7] | [6]

Cc1ccc(C(=O)c2cc(O)c(O)c([N+](=O)[O-])c2)cc1
active: [7] 11.8 µM | [5] 23.7 µM and 18.7 µM
inactive: [1] | [2] | [3]

Cc1ccc(NC(=O)c2ccc(CN3CCN(C)CC3)cc2)cc1Nc1nccc(-c2cccnc2)n1
inactive: [1] | [2] | [3] | [4] | [5] | [6]

Cc1cccc(CN2CCN(C(c3ccccc3)c3ccc(Cl)cc3)CC2)c1 (stereo unspecified)
inactive: [1] | [2] | [4]
active: [7] 18.7 µM | [5] 11.9 µM and 18.7 µM

N=C(N=C(N)N)N1CCOCC1
inactive: [1] | [2] | [3] | [4] | [7] | [6]

O=C(NC(Cc1cc(=O)[nH]c2ccccc12)C(=O)O)c1ccc(Cl)cc1 (stereo unspecified)
inactive: [1] | [2] | [3] | [4] | [7] | [6]

CCOC(=O)C1=C[C@@H](OC(CC)CC)[C@H](NC(C)=O)[C@@H](N)C1
inactive: [1] | [2] | [3] | [4] | [7] | [6]

Cc1cc(C2CCCCC2)n(O)c(=O)c1
active: [2] 7.45 µM | [3] 10.6 µM | [7] 2.96 µM | [5] 750 nM and 1.18 µM | [6] 3090 nM
inactive and 6.62 µM (active): [1]

COc1cc(C(C)=O)ccc1OCCCN1CCC(c2noc3cc(F)ccc23)CC1
inactive: [1] | [2] | [3] | [7] | [5]

CCCc1cc(=O)[nH]c(=S)[nH]1
inactive: [1] | [2] | [3] | [4] | [6]

CN(C)C(=O)COC(=O)Cc1ccc(OC(=O)c2ccc(N=C(N)N)cc2)cc1
inactive: [1] | [2] | [3] | [4] | [6]

O=C(O)c1cccnc1Nc1cccc(C(F)(F)F)c1
inactive: [8] | [9] | [10] | [2] | [3] | [4] | [7] | [6]
active: [5] 26.6 µM

Nc1nc(Cl)nc2c1ncn2[C@H]1C[C@H](O)[C@@H](CO)O1
active: [2] 1.17 µM | [4] 7.43 µM | [7] 2.96 µM | [5] 18.7 µM | [6] 273 nM

C[C@]12CCC(=O)C=C1CC[C@@H]1[C@H]2[C@@H](O)C[C@@]2(C)[C@H]1CC[C@]2(O)C(=O)CO
active: [7] 18.7 µM
inactive: [2] | [3] | [4] | [5] | [6]

COc1ccc(C2(C#N)CCC(C(=O)O)CC2)cc1OC1CCCC1 (stereo unspecified)
active: [5] 16.6 µM
inactive: [2] | [3] | [4] | [6]

From PubChem BioAssay (NCATS)
